An excerpt weighted towards active compounds, which were near 19% of everything screened.
HT1080 IDH1KD tx = qHTS for induction of synthetic lethality in tumor cells producing 2HG: qHTS for the HT-1080-IDH1KD cell line; HT-1080 IDH1 knockdown viability, ATP luminescence, 48 h; Potency, µM (highest dose often 46.1 µM), inactives show at the top dose activity, negative = toxicity, hits mostly cytotoxic; 2% of 360,000 active;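 further: potency means the concentration at half of the fitted maximal effect; 0% = DMSO wells and -100% = cell-free medium wells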
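Cytotoxicity counter-line: IDH1KD HT-1080, 48 h, CellTiter-Glo. Curves classed by r2, magnitude and activity.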
HT1080-NT tox = qHTS for induction of synthetic lethality in tumor cells producing 2HG: qHTS for the HT-1080-NT fibrosarcoma cell line; HT-1080-NT fibrosarcoma viability, CellTiter-Glo ATP luminescence, 48 h; Potency, µM (doses to about 46.1 µM), inactives show at the top dose activity, negative = less viability, hits mostly cytotoxic; 1.6% of 360,000 active; AID 686970, 2013;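 further: NT is the 2HG producing partner of a matched IDH1 knockdown line; potency means the concentration at half of the fitted maximal effect; 0% = DMSO-treated cells and -100% = media-only wells without cells; nearly all actives have a fitted effect of over 55% in size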
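Compounds were tested in concentration-response format on HT-1080-NT cells for 48 hours at 37 degrees C. Cell viability came from CellTiter-Glo luminescence; curves were classified by r2, response magnitude and activity.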
TDP1 cell noCPT = qHTS for Inhibitors of human tyrosyl-DNA phosphodiesterase 1 (TDP1): qHTS in cells in absence of CPT; DT40 Tdp1-/- hTDP1 cells, no CPT, ATP luminescence, 48 h; Potency, µM (doses to about 46.2 µM), for the others: top-dose activity change, negative = growth inhibition, usual class: inhibitors; 15% of 420,000 active; AID 686978, 2013; further: potency means the concentration at half of the fitted maximal effect; nearly all actives have a fitted effect of over 55% in size
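Stably hTDP1-transfected Tdp1-null chicken DT40 cells were treated with library compounds minus camptothecin and grown for at least 48 hr at 37 °C, after which cellular ATP was quantified by luminescence.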
IL1B secr inh = qHTS for Inhibitors of Inflammasome Signaling: IL-1-beta AlphaLISA Primary Screen; AID 743279, 2014; activity change, % at 57.5 µM; THP-1 LPS/ATP IL-1B secretion, AlphaLISA, 16 h; active compounds read low; 4.7% of 360,000 active; in the data active means activity change below about -50%; inconclusive means mostly about -30% to -49%
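THP-1 cells pretreated 1 hr with compounds (up to 57.5 uM final), then stimulated with LPS (250 ng/mL final) plus ATP (1.25 mM final); secreted IL-1B measured by AlphaLISA after 16 hr, decreased signal indicating inhibition.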
uPA generation = qHTS for Inhibitors of Cell Surface uPA Generation | cell surface uPA generation assay, qHTS | 0.31% of 330,000 active | Potency, µM (top dose mostly 38.3 µM), for inactives: at the highest dose activity change, negative = inhibition, most hits filed as inhibitors; active means well fitted inhibition curve with a large enough effect; inconclusive means small, poorly fitted or top-dose-only effect; inactive means no such curve, though single readings can be large or run the other way; tested in mouse RAW 264.7 cells; further: potency means the concentration at half of the fitted maximal effect; nearly all actives have a fitted effect of over 55% in size
DT40 TDP1 CPT = qHTS for Inhibitors of human tyrosyl-DNA phosphodiesterase 1 (TDP1): qHTS in cells in presence of CPT; Potency, µM (highest dose often 46.2 µM), for inactives: at the highest dose activity change, negative = growth inhibition, usual class: inhibitors; AID 686979, 2013; chicken DT40 Tdp1-/-;hTDP1 cells + 20 nM CPT, ATP luminescence, 48 h; 12% of 420,000 active; further: potency means the concentration at half of the fitted maximal effect; nearly all actives have a fitted effect of over 55% in size
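Cell growth measured by CellTiter-Glo luminescence after a minimum 48 h, 37 C compound exposure with 20 nM CPT in Tdp1-knockout DT40 cells stably expressing hTDP1, seeded 400/well; qHTS titration format.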
Active calls of the source: *; i = inactive; ? = inconclusive; · = no result given; [ ] = another dose, or the depositor's remark. Unless noted, the call rests on the fitted dose curve; in most records, active means well fitted curve in the direction sought with a large enough effect; inconclusive means small, poorly fitted or top-dose-only effect, or another doubt; inactive means no such curve, though single readings can be large; an effect the other way counts as inactive or inconclusive. Unless noted, on the % scale 0 is the no-effect control and ±100 the full control effect.

SMILES	HT1080 IDH1KD tx	HT1080-NT tox	TDP1 cell noCPT	IL1B secr inh	uPA generation	DT40 TDP1 CPT
CCCCN(C(=O)c1ccc2c(c1)OCO2)c1ccccc1	0%	-6%	16µM*	21	2%	?
COc1ccc(-n2c(=O)cnc3cnc(N(C)C)nc32)cc1	·	·	?	·	·	23µM*
Cc1ccc(NC(=S)N(C)C)cc1C	2%	16%	-2%	11	4%	3%
COCCN1C[C@@H](CO)O[C@@H](n2cnc3c(NCc4ccncc4)ncnc32)C1	18%	24%	-12%	30	·	?
Cc1ccc(C(=O)N2CCN(Cc3ccccc3)CC2)o1	-2%	-4%	-2%	-16	-3%	-6%
Cc1nc2ncccn2c1-c1csc(Nc2ccc(O)cc2)n1	?	-6%	5.2µM*	-28	-14%	?
CC(C)(C)c1ccc(C2Sc3ccccc3NC3=C2C(=O)c2ccccc23)cc1 (configuration not stated)	·	·	?	·	·	16µM*
c1ccc(-c2cc3c(N4CCCCC4)ncnc3s2)cc1	5%	1%	?	-15	-3%	-39%
COc1cc(-c2noc(C)c2C#Cc2ccccn2)cc(OC)c1OC	2.1µM*	1.6µM*	1µM*	60	0.35µM*	0.65µM*
CCOC(=O)N1CCC(NS(=O)(=O)c2ccc(NC(C)=O)c(Cl)c2)CC1	-12%	-6%	8.2µM*	14	-5%	23µM*
Cc1cc(CNC(=O)Cc2ccccc2)c2ccccc2n1	-11%	0%	?	29	-2%	?
Oc1ccc(Br)cc1/C=N/NC(=S)NCCc1ccccc1	?	?	16µM*	-75*	-2%	?
COC(=O)c1ccc(-c2ccc(F)cc2)nc1C	25%	27%	-3%	-6	6%	-15%
Cc1ccc(C(=O)N2CCC(N3CCC(C(=O)N4CCOCC4)CC3)CC2)cc1	5%	11%	-20%	12	·	-5%
COCCNC(=O)c1ccc(N2CC3CC(C2)c2cccc(=O)n2C3)c(NC(=O)c2ccc(C(C)(C)C)cc2)c1 (configuration not stated)	2%	1%	?	-14	·	-24%
CCCCC(=O)NC(c1ccc(N(C)C)cc1)c1ccc2cccnc2c1O (configuration not stated)	?	?	0.73µM*	116	-13%	1µM*
O=C1OC(Oc2ccccc2)(c2ccccc2)c2ccccc21 (configuration not stated)	-19%	3%	-29%	-19	3%	5%
CCCCn1nnnc1C(c1cc2ccccc2o1)N1CCN(C(=O)OCC)CC1 (configuration not stated)	3%	2%	?	?	·	?
COC(=O)CSc1nnc([C@H](Cc2ccccc2)NC(=O)OC(C)(C)C)o1	15%	8%	-13%	0	1%	-24%
Nc1cc(N)nc(SCc2ccccc2Cl)n1	11%	7%	-25%	-5	·	-23%
COc1ccc(CC(=O)Nc2nc(-c3cccc([N+](=O)[O-])c3)cs2)cc1	-23%	-14%	?	-6	-1%	?
Oc1ccc(O)c(-c2cnns2)c1	-23%	-25%	?	?	1%	15µM*
COc1ccc(CCN2CC(C(=O)N3CCC(O)(c4ccccc4)CC3)CCC2=O)cc1 (configuration not stated)	-2%	1%	-27%	15	-4%	-5%
Cc1ccc(OCC(=O)N/N=C/c2cn(Cc3ccccc3)c3ccccc23)cc1	-3%	?	?	15	-5%	-23%
Cc1cccc(NC(=O)CSc2nc3ccccc3c3nc(CCc4c(C)n[nH]c4C)nn23)c1	?	?	13µM*	-10	-3%	16µM*
SMILES	HT1080 IDH1KD tx	HT1080-NT tox	TDP1 cell noCPT	IL1B secr inh	uPA generation	DT40 TDP1 CPT
C=CCn1c(SCc2ccc(C(=O)Nc3ccccc3)cc2)nnc1-c1ccccc1	-2%	0%	?	-2	·	18µM*
C[C@@H]1CN([C@H](C)CO)C(=O)CCCn2nncc2CO[C@@H]1CN(C)C(=O)Nc1ccc2c(c1)OCO2	-9%	-12%	-23%	25	·	-12%
Cc1ccccc1Nc1c(-c2cccnc2)nc2ccc(Cl)cn12	·	·	?	·	·	12µM*
CC(C)c1csc(CN2CCC(n3nccc3NC(=O)Cc3ccccc3)CC2)n1	-3%	3%	26µM*	i	2%	?
COCCn1c(SCc2ccc(C(=O)OC)o2)nc2ccccc2c1=O	7%[9.24 µM]	?	21µM*	-18	-1%	?
O=c1[nH]c2ccccc2nc1-c1nnnn1C1CCCC1	8%	-1%	-20%	9	·	-12%
CO[C@@H]1CN(C)C(=O)c2cc(NC(=O)NC3CCCCC3)ccc2OC[C@@H](C)N(CCc2ccccc2)C[C@H]1C	-12%	-14%	16µM*	-28	·	23µM*
O=C(NCc1ccc(Cl)cc1)c1ccc(-c2ccc(F)c(F)c2)c2ccoc12	-2%	-5%	?	·	·	?
CCN(CC)c1ccc(-c2nc3cnccn3c2NC2CCCC2)cc1	3%	8%	?	?	1%	21µM*
CC(C)(C)c1ccc(C(=O)NCCc2csc3nc(-c4ccccc4F)nn23)cc1	·	·	?	·	·	21µM*
COc1ccc(Nc2nc(-c3ccccc3F)nc3ccccc23)cc1OC	-8%	-9%	15µM*	-61*	?	15µM*
